Measured values as given in PubChem BioAssay AID588689 (Southern Research Specialized Biocontainment Screening …, 2011).
In all, about 340,000 compounds went through this assay and about 1,000 (0.29%) were called active. No stated cut-off is given here; in the data, inconclusive means inhibition above about 29% without an active follow-up result; inactive means below that. The list is a sample of the results. Measured potencies and affinities stand elsewhere.

Biological target: Genome polyprotein (Dengue virus type 2 (strain 16681-PDK53)) (UniProt P29991)
Test: flavivirus cap methylation enzyme inhibition – biochemical, confirmation dose response, primary screen (AID 588689)
Settings: Dengue-2 NS5 methyltransferase capping enzyme assay, at 25 µM, stronger effect = higher value
[1] = measured here: pilot screen replicate inhibition

SMILES	inhibition	inhibition [1] [%]
CC1(c2ccc(Cl)cc2)NC(=O)N(CC(=O)NCCC2=CCCCC2)C1=O (centres undefined)	-2.9% (inactive)	
COc1ccc(-n2c(=S)[nH]c3cc(C(=O)Nc4cc(C(N)=O)ccc4OC)ccc3c2=O)c(OC)c1	-13.4% (inactive)	
COc1cc(N)c(Cl)cc1C(=O)OCC(=O)NC1CCCC1	-6.23% (inactive)	
CC(C)c1ccc(NC2CCCN(C(=O)CN3CCCC3=O)C2)cc1 (centres undefined)	-7.87% (inactive)	
C=CCNC(=S)NNC(=O)c1csc(C)c1CC	2.43% (inactive)	
CCOc1ccc(NC(=O)CN(C)C(=O)C2=COCCO2)cc1OCC	-3.6% (inactive)	
Nc1ccccc1Sc1ccc(C(=O)c2ccccc2C(=O)O)cc1[N+](=O)[O-]	17.6% (inactive)	
CC(=O)c1ccc(Sc2ccccc2)c([N+](=O)[O-])c1	3.06% (inactive)	
Cc1oc2c(c1C(=O)c1ccc(Cl)cc1)C(=O)C(=O)c1ccccc1-2	28% (inactive)	
Cc1ccc(C(=O)c2c[nH]cc2-c2ccccc2)cc1	-3.21% (inactive)	
O=C(c1ccccc1)c1coc2c1C(=O)c1ccccc1C2=O	6.1% (inactive)	
Cc1ccc(C(=O)c2coc3ccc(O)cc23)cc1	2.6% (inactive)	
Cc1ccc(C(=O)c2c(C)oc3c2C(=O)C(=O)c2ccccc2-3)cc1	21.1% (inactive)	
COc1ccc(C(=O)c2coc(-c3ccccc3C(=O)O)c2C(=O)O)cc1	2.56% (inactive)	
COc1ccc(C(=O)c2c(C(F)(F)F)oc3c2C(=O)c2ccccc2C3=O)cc1	9.03% (inactive)	
O=C1c2ccccc2C(=O)c2c1oc(C(F)(F)F)c2C(=O)c1ccccc1	-2.07% (inactive)	
CN1CCN(CCCNC(=O)Cn2ncc3c4ccccc4n(C)c3c2=O)CC1	-0.7% (inactive)	
CCOc1ccc(C(=O)Nc2cccc(NC(=O)c3cccs3)c2)cc1[N+](=O)[O-]	-6.19% (inactive)	
COc1cc(OC)cc(C(=O)NCCCNC(=O)c2cccnc2)c1	-1.78% (inactive)	
Cc1nc(N2CCOCC2)[nH]c(=O)c1CCC(C)C	-3.29% (inactive)	
CC(=C\C(=O)O)/C(=C\c1cccc2ccccc12)C(=O)O	-1.16% (inactive)	
CCn1c(=S)sc2c(=O)n(-c3ccccc3)c(SCC(=O)NCc3ccco3)nc21	2.42% (inactive)	
CN1C[C@H]2CON(C)[C@H]2C[C@H]1c1cccc(-c2ccccc2)c1	-6.62% (inactive)	-3.38

SMILES	inhibition	inhibition [1] [%]
COc1ccc(-n2c(-c3ccc(Br)cc3)nc(=S)c3c2CCCC3)cc1	-4.74% (inactive)	
CC(C)CCNC(=O)c1ccc(-n2cnc3cccnc32)cc1	-2.72% (inactive)	
COc1ccc2cc(CCNC(=O)CCc3ccccc3)c(=O)[nH]c2c1	0.89% (inactive)	
O=C(Nc1ncn[nH]1)c1ccc(S(=O)(=O)N2CCOCC2)cc1	-3.52% (inactive)	
COc1cccc(C(C2C(=O)CC(C)(C)CC2=O)C2C(=O)CC(C)(C)CC2=O)c1	23.1% (inactive)	
COC(=O)COc1ccc(NC(=O)C(c2ccccc2)c2ccccc2)cc1	-6.79% (inactive)	
CC1(C)CC(=O)C(C(c2ccc(F)cc2)C2C(=O)CC(C)(C)CC2=O)C(=O)C1	-0.73% (inactive)	
COc1ccc(C2=CC(=O)CC(C)(C)C2)cc1	2.79% (inactive)	
CC1(C)CC(=O)C(C(c2cccnc2)C2C(=O)CC(C)(C)CC2=O)C(=O)C1	12.3% (inactive)	-0.765
COC(=O)c1ccc(C(C2C(=O)CC(C)(C)CC2=O)C2C(=O)CC(C)(C)CC2=O)cc1	-3.89% (inactive)	
CC(=O)N(C)N(C)c1cc(C)nc(N)n1	0.78% (inactive)	
Nn1cnnc1N/N=C/c1ccc(F)cc1	0.39% (inactive)	
COc1ccc(CNc2ccc(S(N)(=O)=O)cc2)c(OC)c1OC	-2.41% (inactive)	
CCOc1ccc(NC(=O)N2CCCC2C(=O)NCC2CCCO2)cc1 (centres undefined)	-7.19% (inactive)	
O=C1CCCc2oc3c(c21)CCCC3	0.9% (inactive)	
COCCN1C(=O)C(=O)/C(=C(/O)c2ccc3c(c2)OCCO3)C1c1ccc(C(=O)OC)cc1 (centres undefined)	0.56% (inactive)	
COc1ccc(-c2csc(NC(=O)CSc3n[nH]c(C)n3)n2)cc1	-3.23% (inactive)	
COc1ccc(-c2csc(NC(=O)CSc3nc(C)cs3)n2)cc1	-6.77% (inactive)	
COc1ccccc1C(C)NCC(=O)NCc1ccc(C)cc1 (centres undefined)	-3.92% (inactive)	
Cc1nnc(SCC(=O)Nc2nnc(SCc3cccc(Br)c3)s2)s1	0.64% (inactive)	
CCCc1nc(SCC(=O)Nc2nc3c(s2)CCCC3)c2ccccc2n1	2.76% (inactive)	
CCOc1ccc(N2C(=O)C(=O)/C(=C(/O)c3ccccc3)C2c2ccccc2[N+](=O)[O-])cc1 (centres undefined)	13.8% (inactive)	
COc1cc(/C=C2/C(=O)NN(c3ccc(C)c(Cl)c3)C2=O)cc([N+](=O)[O-])c1O	69.8% (inactive)	

SMILES	inhibition	inhibition [1] [%]
COc1ccc(C(=Cc2ccccc2[N+](=O)[O-])C(=O)O)cc1	-6.2% (inactive)	
COc1ccc(N2C(=O)CSC2c2ccccc2[N+](=O)[O-])cc1 (centres undefined)	0.75% (inactive)	
CCOc1ccc(C(=O)N/N=C/c2ccccc2[N+](=O)[O-])cc1	-7.26% (inactive)	
O=C1NN(c2ccccc2)C(=O)/C1=C\c1ccc2c(c1)OCO2	15.1% (inactive)	
O=C1c2cccc([N+](=O)[O-])c2C(=O)N1c1ccccc1	0% (inactive)	
CN1C/C(=C/c2ccccc2[N+](=O)[O-])C(=O)/C(=C\c2ccccc2[N+](=O)[O-])C1	1.54% (inactive)	
CCc1noc(C)c1C(=O)NCCc1ccc(OC)c(OC)c1	-2.74% (inactive)	
CCOC(=O)C1C(C)=C(Nc2ccc(OC)cc2)C(=O)N1c1ccc(OC)cc1 (centres undefined)	-2.18% (inactive)	
O=C(Cn1cc([N+](=O)[O-])cn1)NCc1ccccc1Cl	-6.16% (inactive)	
Cc1c(C2(O)CCCCC2)[nH]c2ccc(C#N)cc12	1.37% (inactive)	
CC1(C)OC(C)(C)/C(=C\c2ccccc2[N+](=O)[O-])C1=O	-3.9% (inactive)	
O=C(O)/C=C\c1cc2c(cc1[N+](=O)[O-])OCO2	4.71% (inactive)	
O=C1NC(=S)N/C1=C/c1cc2c(cc1[N+](=O)[O-])OCO2	6.53% (inactive)	
O=C1NC(=O)C(=Cc2ccccc2[N+](=O)[O-])S1	13.1% (inactive)	
CCOC(=O)N1CCC(NC(=O)CSCc2nc(-c3ccccc3Cl)oc2C)CC1	-1.81% (inactive)	
CCc1ccc(C)[n+](CC(=O)c2cccs2)c1	-10.5% (inactive)	
O=C(c1cccnc1)N1CCN(S(=O)(=O)c2cccc(Cl)c2)CC1	2.63% (inactive)	
Cc1cccc(CCNS(=O)(=O)c2ccc3c(c2)NC(=O)CS3)c1	-3.63% (inactive)	
CSCCC(NC(N)=O)C(=O)Nc1ccc2ccccc2c1 (centres undefined)	3.12% (inactive)	
NC(=O)c1ccc(NC(=O)CNc2cc(S(=O)(=O)N3CCOCC3)ccc2N2CCCC2)cc1	-2.57% (inactive)	
CCN(CC)C(=O)c1ccccc1NC(=O)CN1C(=O)c2ccccc2S1(=O)=O	-2.2% (inactive)	
O=C(CN1C(=O)/C(=C/c2cccc(Cl)c2)SC1=S)NC1C=CS(=O)(=O)C1 (centres undefined)	-2.72% (inactive)	
O=C1/C(=C\c2cccc(O)c2)SC(=S)N1Cc1ccccc1	-14.8% (inactive)	

SMILES	inhibition	inhibition [1] [%]
COc1cccc(/C=C2/SC(=S)N(CC(=O)NNC(=O)c3ccccc3OC)C2=O)c1	4.13% (inactive)	
O=C(O)CN1C(=O)/C(=C\c2cccc(OC(=O)c3ccco3)c2)SC1=S	2.44% (inactive)	
CC(=O)NNC(=O)CN1C(=O)/C(=C/c2ccccc2)SC1=S	-2.32% (inactive)	
COc1cccc(/C=C2/SC(=S)N(CC(=O)NNC(=O)c3ccccc3O)C2=O)c1	2.67% (inactive)	
O=C(O)COc1cccc(/C=C2/SC(=S)N(Cc3ccccc3)C2=O)c1	13.1% (inactive)	
CN1C(=O)/C(=C\c2cccc(OCc3ccccc3)c2)SC1=S	5.28% (inactive)	
COc1ccccc1CC(=O)OCC(=O)N1CCN(c2ccc(F)cc2)CC1	-10.1% (inactive)	
Cc1[nH]c(C)c(S(=O)(=O)N2CCN(c3cccc(Cl)c3)CC2)c1C(=O)N1CCCCC1	-6.81% (inactive)	
CC(C)CCN(C(=O)C1CCCC1)c1c(N)n(Cc2ccccc2)c(=O)[nH]c1=O	0.73% (inactive)	
COCCn1c(C)cc(C(=O)CSc2nnnn2C2CCCC2)c1C	-0.76% (inactive)	
CCOP(=O)(OCC)c1nc(/C=C/c2ccccc2)oc1NCc1ccc(OC)cc1	-2.05% (inactive)	
Cc1ccc(NS(=O)(=O)Cc2ccccc2)nc1	-2.96% (inactive)	
O=S(=O)(Cc1ccccc1)Nc1ccccc1	1.96% (inactive)	-2.12
CNC(=O)NC(=S)NC(=O)c1ccccc1Cl	2.96% (inactive)	
COc1cc2c3c(c1)c(C1=NC(=S)NC1=O)c(O)n3C(C)(C)C=C2C	5.22% (inactive)	
Cc1ccc2c(c1)c(C1=NC(=S)NC1=O)c(O)n2C	-5.15% (inactive)	
CC1(C)O[C@@H]2[C@H](O1)[C@@H](CO)O[C@H]2n1cc(Br)c(=O)[nH]c1=O	-17.6% (inactive)	
NCCCC[C@@H]1NC(=O)c2cc([N+](=O)[O-])cc(F)c2NCCCC[C@@H](C(N)=O)NC(=O)CNC1=O	-4.1% (inactive)	
O=C(NCc1ccco1)c1nnc(Cc2ccc(F)cc2)o1	2.07% (inactive)	
N#Cc1c(-c2ccc(Cl)cc2)cc(-c2ccccc2)nc1SCC(=O)O	1.16% (inactive)	
COc1ccc(-c2cc(-c3ccccc3)c(C#N)c(SCC(=O)O)n2)cc1	14% (inactive)	
O=C(O)c1cccc2c1/C(=N/Nc1ccc([N+](=O)[O-])cc1[N+](=O)[O-])c1ccccc1-2	20.5% (inactive)	
